Results filed as inconclusive are left out. Calls of active or inactive are those of the source. Rule for the calls, unless noted: active = hit-call score of the fitted dose curve at least 0.9, where 1 is the maximum; inactive = score below 0.9. Peptide text beside a SMILES is read from it.
Tests used:
[1] = read-out: Interleukin 17A (IL17A), IL17A (gene 3605); experiment: BSK_BT_xIL17A: BioMAP Diversity Plus: BT Assay for Interleukin 17A (IL17A) Biomarker Activity (AID 2284229); settings: primary human B cells with PBMC
Procedure, shortened: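 Chemicals were added to a human B cell and PBMC co-culture. After 24 h, secreted IL-17A was measured with Luminex xMAP. Curves were fitted in the positive direction, with DMSO wells as baseline.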

[2] = read-out: Vascular cell adhesion molecule 1 (VCAM1), VCAM1 (gene 7412); experiment: BSK_MyoF_VCAM1: BioMAP Diversity Plus: MyoF Assay for Vascular cell adhesion molecule 1 (VCAM1) Biomarker Activity (AID 2284231); settings: primary human lung fibroblasts
Procedure, shortened: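 Steps: fibroblasts from human lung exposed to compound; biomarker quantified by ELISA at 24 h; values analysed for upward change over the DMSO baseline.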

[3] = read-out: Collagen I, COL1A1 (gene 1277); experiment: BSK_MyoF_CollagenI: BioMAP Diversity Plus: MyoF Assay for Collagen I Biomarker Activity (AID 2284238); settings: primary human lung fibroblasts
Procedure, shortened: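 Multiplexed primary human lung fibroblast system; Collagen I measured by ELISA at 24 h post-dose. Increases are referenced to DMSO.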

[4] = read-out: Collagen III, COL3A1 (gene 1281); experiment: BSK_MyoF_CollagenIII: BioMAP Diversity Plus: MyoF Assay for Collagen III Biomarker Activity (AID 2284239); settings: primary human lung fibroblasts
Procedure, shortened: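 Compounds are added to primary human lung fibroblasts and left for 24 hours. Collagen III is then quantified by ELISA. Analysis takes DMSO as baseline and fits increases in signal.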

[5] = read-out: Tumor necrosis factor (Homo sapiens) (UniProt P01375); experiment: BSK_BT_xTNFa: BioMAP Diversity Plus: BT Assay for Tumor necrosis factor alpha (TNF-alpha) Biomarker Activity (AID 2284230); settings: primary human B cells with PBMC
Procedure, shortened: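 Endpoint derived in the positive direction versus DMSO vehicle. Cells: B cells together with PBMC, exposed 24 h before TNF-alpha in the medium was read on the Luminex xMAP platform.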

[6] = UKN2_HCS_IMR90_cell_viability: Viability Assessment in the University of Konstanz (UKN) Leist Lab Neural Crest Cell Migration Assay in human induced IMR90 Pluripotent Stem Cells (UKN2) (AID 2284233);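 note: cells exposed to compound for 24 h after a 24 h migration phase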
Procedure, shortened: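 Viability read as calcein-AM fluorescence by high-content imaging, Hoechst co-stain, 30 min. Human iPSC (IMR90) neural crest cells had migrated 24 h into stopper-defined gaps before 24 h chemical exposure. Fitted bidirectionally relative to DMSO.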

[7] = CCTE_Mundy_HCI_Cortical_NOG_NeuronCount: CCTE's Neurite Outgrowth Assay in rat cortical cells for Neuron Count, Mundy Lab (AID 2284236; active = hit-call score of the fitted dose curve at least 0.9, where 1 is the maximum;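 note: neurons counted by imaging betaIII-tubulin and Hoechst stained cortical cells; cells exposed to compound for about 48 hours before fixation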)
Procedure, shortened: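 Read-out: neuron number by high-content imaging of betaIII-tubulin (Alexa Fluor-488) and Hoechst-labelled rat primary cortical cells.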

[8] = TAMU_HCS_1.5hr_SingleDonor1434_Cytotoxicity: Cytotoxicity Assessment using High-content Screening (HCS) Fluorescent Imaging for the Texas A&M University (TAMU) 1.5-hr Human Induced Pluripotent Stem Cell (iPSC)-derived Cardiotoxicity Assay (AID 2284234; active = hit-call score of the fitted dose curve at least 0.9, where 1 is the maximum)
Procedure, shortened: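 Nuclear counts from Hoechst 33342 imaging define cytotoxicity here, with EC10 (10% cell-count loss relative to DMSO) as point of departure. iPSC cardiomyocytes received 0.2-100 uM test chemical in 0.5% DMSO for 1.5 h at 37 C.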

Measured: AC50

Chain of Tumor necrosis factor (Homo sapiens) (P01375 whole entry, looked up): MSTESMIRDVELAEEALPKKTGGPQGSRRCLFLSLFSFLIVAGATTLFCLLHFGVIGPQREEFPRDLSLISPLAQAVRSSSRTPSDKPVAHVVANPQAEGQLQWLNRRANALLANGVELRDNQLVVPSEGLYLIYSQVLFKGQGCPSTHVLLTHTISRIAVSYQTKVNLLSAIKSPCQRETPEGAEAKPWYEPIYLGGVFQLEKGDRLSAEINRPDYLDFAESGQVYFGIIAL

CC(C)[N+](C)(CCOC(=O)C1c2ccccc2Oc2ccccc21)C(C)C
inactive: [1] | [2] | [3] | [4]

c1ccc2sc(SSN3CCOCC3)nc2c1
active: [1] 20 µM | [2] 30.4 µM | [3] 15.5 µM | [4] 28.4 µM

CC(C)c1cccc(C(C)C)c1N
inactive: [1] | [5] | [2] | [3] | [4]

CC1(C)CC(O)CC(C)(C)N1[O]
inactive: [1] | [5] | [2] | [3] | [4]

COC(OC)(C(=O)c1ccccc1)c1ccccc1
inactive: [1] | [5] | [2] | [3] | [4]

C=C(C)C(=O)OCCCCCCCCCCCC
inactive: [1] | [5] | [2] | [3] | [4]

O=C1CCCCCCCCCCC1
inactive: [1] | [2] | [3] | [4]

CCNc1nc(NC(C)(C)C)nc(OC)n1
inactive: [1] | [2] | [3] | [4]

Oc1c(Cl)cc(Cl)c(Cl)c1Cl
inactive: [1]
active: [2] 11.6 µM | [3] 20 µM | [4] 16.5 µM

C=CC(=O)OCCCCCCCC(C)C
inactive: [1] | [2] | [3] | [4]

c1ccc2c(c1)[nH]c1ccccc12
inactive: [1] | [2] | [3] | [4]

CC(C)CCCCCOC(=O)CS
inactive: [1] | [2] | [3] | [4]

Fc1ccc(Br)cc1
inactive: [1] | [2] | [3] | [4]

C=CC(=O)NC(C)(C)C
inactive: [1] | [5] | [2] | [3] | [4]

CCCCCCCCC(CO)CCCCCC (stereo not drawn)
inactive: [1] | [5] | [2] | [3] | [4]

C=CC(=O)OCCCCCCOC(=O)C=C
active: [1] 6.04 µM | [2] 20 µM | [3] 34.4 µM | [4] 25.7 µM

Clc1cc(Cl)c(Cl)c(Cl)c1Cl
inactive: [1] | [3] | [4]
active: [2] 20 µM

C=CCCCCCCCCC=O
inactive: [1] | [2] | [3] | [4]

CCC1(C)C(=O)N(Cl)C(=O)N1Cl (stereo not drawn)
inactive: [1] | [5] | [2] | [3] | [4]

CC=C(C)C(C)=O
inactive: [1] | [5] | [2] | [3] | [4]

CC/C=C\CCOC(=O)c1ccccc1O
active: [2] 34.2 µM | [3] 31.1 µM | [4] 36.1 µM
inactive: [1]

CCCCCCCO
inactive: [1] | [5] | [2] | [3] | [4]

CCOC(=O)C1=NOC(c2ccccc2)(c2ccccc2)C1
inactive: [1] | [2] | [3] | [4]

COc1ccc(C(=O)c2ccccc2)c(O)c1
inactive: [1] | [2] | [3] | [4]

CC(Cl)COP(=O)(OCC(C)Cl)OCC(C)Cl (stereo not drawn)
inactive: [1] | [2] | [3] | [4]

O=C(Oc1ccccc1)c1ccccc1C(=O)Oc1ccccc1
inactive: [1] | [5] | [3] | [4]
active: [2] 20 µM

CCCCNS(=O)(=O)c1ccccc1
inactive: [6] | [7]

COC(=O)[C@H](Cc1ccccc1)NC(=O)[C@@H](N)CC(=O)O (H-Asp-Phe-OMe)
inactive: [8] | [7]

— PubChem BioAssay (EPA / NIEHS)
